Assay results from PubChem BioAssay AID488839 (Broad Institute, 2010).
About 35 (0.01%) of roughly 330,000 compounds were called active.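 Rule for the calls: active = highest replicate inhibition of at least 50% and at least 75% of replicates reaching 50%; inconclusive = only one of the two criteria met; inactive = both criteria failed.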 A selection follows.

What follows are compounds tested against Cyclin-dependent kinase 5 (Homo sapiens) + Cyclin-dependent kinase 5 activator 1 (Homo sapiens) (UniProt Q00535+Q15078) (assay: inhibitors of human CDK5/p35 kinase, primary screen, biochemical, single concentration (AID 488839;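 note: plate controls were DMSO neutral control for no effect and GW8510 at 10 µM for full effect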)). Conditions: Recombinant CDK5/p35, ADP-Glo luminescence, 60 min; at 10 µM; hits give high values.
Sequence of Cyclin-dependent kinase 5 (Homo sapiens) + Cyclin-dependent kinase 5 activator 1 (Homo sapiens) (Q00535 whole entry, looked up): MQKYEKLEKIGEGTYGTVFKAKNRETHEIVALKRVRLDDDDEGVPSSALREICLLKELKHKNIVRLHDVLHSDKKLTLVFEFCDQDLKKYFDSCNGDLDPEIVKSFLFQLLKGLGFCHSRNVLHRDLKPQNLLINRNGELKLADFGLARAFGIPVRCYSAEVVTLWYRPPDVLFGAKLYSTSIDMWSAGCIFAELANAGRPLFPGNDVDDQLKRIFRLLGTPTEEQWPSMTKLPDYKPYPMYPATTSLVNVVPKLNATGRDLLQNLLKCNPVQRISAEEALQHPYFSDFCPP
Sequence of Cyclin-dependent kinase 5 (Homo sapiens) + Cyclin-dependent kinase 5 activator 1 (Homo sapiens) (Q15078 whole entry, looked up): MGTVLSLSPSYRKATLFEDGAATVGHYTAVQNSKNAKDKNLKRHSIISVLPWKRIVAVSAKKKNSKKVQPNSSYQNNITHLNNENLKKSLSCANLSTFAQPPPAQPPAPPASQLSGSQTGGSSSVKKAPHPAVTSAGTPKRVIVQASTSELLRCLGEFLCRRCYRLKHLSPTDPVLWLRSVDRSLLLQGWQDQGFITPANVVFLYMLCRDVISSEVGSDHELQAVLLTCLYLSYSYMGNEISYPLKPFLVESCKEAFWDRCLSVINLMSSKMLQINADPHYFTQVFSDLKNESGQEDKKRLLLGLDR

inhibition, inactive:
COc1ccc(-c2csc3nc(-c4ccccc4F)oc(=O)c23)cc1OC -0.745%, CCCN1CNC(=S)N(CCc2ccccc2)C1 0.897%, OCc1n[nH]c(CO)n1 -0.355%, CC(C)COC(=O)n1c(=O)oc2ccc(S(=O)(=O)N3CCCCC3)cc21 -6.42%, COc1ccc(NC(=O)CC2C(=O)NC3CCCCC3N2C(=O)c2ccc(F)cc2)cc1 (stereo unspecified) 0.318%, CN(CC(=O)Nc1ccc(F)cc1)CC(=O)N1CCCCC1 1.08%, Cc1coc2c(O)cc3c(c12)OC1(N2CCCCC2)C(=O)NCCCC31 (stereo unspecified) -0.717%, CCCCN1C(=O)C(C)=C(C)C1OCCc1ccc(OC)c(OC)c1 (stereo unspecified) 1.7%, N/C(=N\OC(=O)Nc1ccccc1)c1ccno1 -1.08%, Cc1c2cnn(-c3ccccc3)c(=O)c2c(C)n1CCCC(=O)N1CCN(C)CC1 0.518%, COc1ccccc1NC(=O)CSc1nnc(-c2ccoc2C)n1CCc1ccccc1 -0.569%, COc1ccccc1NC(=O)c1ccc(N2CC3CC(C2)c2cccc(=O)n2C3)c(NC(=O)c2cccnc2)c1 (stereo unspecified) -1.98%, CC1C(C)N(C(=O)CCl)c2ccccc2N1C(=O)CCl (stereo unspecified) 1.01%, C[C@H](NC(=O)C1CC(=O)N(c2ccc3c(c2)OCO3)C1)C(=O)NCc1ccco1 (stereo partly specified) -0.436%, CCc1n[nH]c(=S)n1/N=C/c1c[nH]c2ccc(Br)cc12 2.39%, COC(=O)Cc1ccc(OCC(=O)NC2CCCC2)cc1 0.995%, O=C(Nc1c2c(nn1-c1ccc(F)cc1)CS(=O)C2)C12CC3CC(CC(C3)C1)C2 (stereo unspecified) -0.258%, Cc1cccc(C(=O)NCc2nnc(SC(C)C(=O)Nc3nnc(C)s3)n2C)c1 (stereo unspecified) 1.14%, COc1ccc(Cl)cc1NC(=O)COC(=O)C(CC(C)C)N1C(=O)C2CC=CCC2C1=O (stereo unspecified) -0.94%, CCOC(=O)c1ccc2[nH]c(C)c(CN3CCN(C)CC3)c(=O)c2c1 -4.67%, COc1ccc(OC)c(NC(=O)CN(Cc2ccc(Cl)cc2)S(C)(=O)=O)c1 0.423%, O=C(CSc1nnc(SCc2ccc(Cl)cc2)s1)N/N=C/c1ccccc1Cl -1.05%, O=S(=O)(NCCSc1ccccn1)c1ccc(Cl)cc1 0.39%, O=C(C1CCN(C2CCN(Cc3ccc4cc(F)ccc4n3)CC2)CC1)N1CCCC1 0.175%, COc1ccc(C(=O)Cn2nnc(-c3ccc(N4CCOCC4)cc3)n2)cc1OC -3.2%, COC(=O)c1c(NC(=O)c2c(Cl)cnn2C)sc(C)c1C -2.29%, O=c1[nH]c2ccc(S(=O)(=O)N3CCCC3)cc2[nH]1 -0.663%, CCOc1ccc(OCCSc2nc3ccccc3n2CC(=O)O)cc1 0.306%, Cc1nc(-c2nnc(SCC(=O)Nc3cc(C(F)(F)F)cc(C(F)(F)F)c3)n2C)cs1 -0.227%, CCCCCCCC(=O)OC(CN1CCCCCC1)CN1CCCC1=O (stereo unspecified) 0.855%, CC(CC(=O)Nc1ccc(F)cc1F)S(=O)(=O)c1ccc2c(c1)NC(=O)CO2 (stereo unspecified) 0.798%, COc1ccccc1NC(=O)C1CCCN(c2cc(C)nc3ncnn23)C1 (stereo unspecified) 0.792%, Cc1cccc(C)c1NC(=O)CNC(=O)C1CCCC1 0.783%, Cc1ccc(Nc2cc(=O)n(C3CCCCC3)c(=O)[nH]2)cc1C -0.561%, CC(C)NC(=O)COCc1cc(-c2ccc3c(c2)OCO3)on1 -3.05%, CC(=O)Nc1ccc(OC(=O)COc2ccc(Br)cc2)cc1 -1.45%, CCCNC(=O)c1c(Cl)cnn1-c1ccc(C)cc1 -0.745%, Cc1noc(C)c1NC(=O)Nc1ccc2c(c1)C(=O)N([C@H](C)CO)C[C@H](C)[C@@H](CN(C)S(=O)(=O)c1cn(C)cn1)O2 0.62%, O=C(CCc1nnc2ccc(NCc3ccco3)nn12)Nc1cc(F)ccc1F 0.605%, O=C(O)Cn1c(Cc2ccccc2)nc2ccccc21 -0.592%, COc1ccc(C2OC(=O)CC2C(=O)NC(C)C)cc1 (stereo unspecified) -11.3%, O=C(CC1Nc2ccccc2NC1=O)Nc1ccccc1 (stereo unspecified) 1.13%, CCCCCCSc1ccc([C@@H]2[C@@H]3C(=O)N(CC)C(=O)[C@@H]3[C@]3(C(=O)OC)CCCCN23)cc1OC -6.06%, Cc1ccccc1NS(=O)(=O)CCCCC(Cl)(Cl)Cl -0.0868%, O=C(COc1coc(CN2CCN(c3ccccc3F)CC2)cc1=O)N1CCc2ccccc21 0.232%, COc1ccc(Cl)cc1NC(=O)CN(C)CC(=O)Nc1ccc2c(c1)OCO2 1.26%, O=Cc1c(N2CCN(c3cccc(Cl)c3)CC2)nc2ccccn2c1=O -1.83%, CN1CCN(S(=O)(=O)c2ccc(N3CCN(S(=O)(=O)c4cccs4)CC3)nc2)CC1 -0.333%, CCC(C)c1ccccc1N1CC(C(=O)N2CCN(S(=O)(=O)c3ccc(F)cc3)CC2)CC1=O (stereo unspecified) 0.723%, CC(C)[C@H](NC(=O)N1CCn2c1nc1ccccc12)C(=O)NC1CC1 2.48%, COc1cc(C(=O)N2CCN(S(=O)(=O)c3ccc(C(C)C)cc3)CC2)ccc1OCC(=O)N1CCOCC1 -0.998%, Cc1cccc(NC(=O)c2ccc(OCC(=O)NCc3ccccc3)cc2)c1C 0.801%, Cc1nc2c(-c3ccc(F)cc3)c(C)nn2c(C)c1CCC(=O)NCc1ccco1 -0.00338%, CCc1ccc(C(=O)CSc2nnc(C)c(=O)[nH]2)cc1 -0.74%, Cc1cc(C)cc(Oc2nc3c(C)cccn3c(=O)c2/C=C(\C#N)C(=O)NC2CCS(=O)(=O)C2)c1 (stereo unspecified) 0.399%, CC(C)[C@H](NC(=O)N1CCn2c1nc1ccccc12)C(=O)NCCc1ccccc1 1.82%, COC(=O)c1ccccc1NC(=O)C1CCN(S(=O)(=O)c2cc(OC)ccc2OC)CC1 0.427%, N#Cc1ccc(C(=O)Nc2nc(-c3cccs3)c(C(=O)C(F)(F)F)s2)cc1 -1.16%, O=C(Cn1nc(Cc2cccnc2)c2ccccc2c1=O)NCC1CCCO1 (stereo unspecified) -0.846%, CCOC(=O)Cc1c(C)nc2c(C#N)c(C)nn2c1C -2.18%, CC(C)CCN(C(=O)c1csnn1)C(C(=O)NC1CCCC1)c1ccccc1 (stereo unspecified) 0.702%, COCc1c(N)c(C)nc(Cl)c1C#N 11.1%, O=C(Cn1nc(C(=O)O)c2ccccc2c1=O)Nc1ccc(F)cc1 0.796%, CCC(C)(C)NC(=O)C(c1ccc(OC)cc1)N(C(=O)CCC(=O)Nc1cc(C)on1)c1ccc(OC)cc1OC (stereo unspecified) -0.155%, CCSc1ccccc1C(=O)NCc1ccc(OC)cc1 0.696%, COc1ccc(OC)c(/C(C)=N\NC(=O)c2cc3cc(Cl)ccc3n2C)c1 0.107%, CS(=O)(=O)N(CC(=O)N1CCCCCC1)c1cccc(Cl)c1Cl 0.703%, CCOc1ccc(C(=O)NC2CCN(CC(=O)NCc3cccs3)CC2)cc1 1.1%, CC(C)CCNC(=O)C1CCCN(S(=O)(=O)c2ccc(F)cc2)C1 (stereo unspecified) -0.29%, COc1ccc(-c2nc3n(c(=O)c2C#N)CCS3)c(OC)c1 0.425%, CC(Sc1nnnn1C)C(=O)NC(=O)NC1CCCCC1 (stereo unspecified) -1.1%, CCc1c(C)nc2c(-c3ccccc3)c(C)nn2c1Nc1ccc(NC(C)=O)cc1 0.169%, CCN(C(=O)COC(=O)c1ccccc1O)c1cccc2ccccc12 -1.97%, COc1cccc(CC2(CO)CCCN(Cc3ccc(OC(F)F)cc3)C2)c1 (stereo unspecified) 0.552%, Cc1ccc(C2SCC(=O)N2c2ccccc2)cc1 (stereo unspecified) 0.449%, COC(=O)Nc1ncc(CN2C(=O)c3ccccc3C2=O)s1 0.873%, CCC(C)NC(=O)Cn1nc(C(F)(F)F)c2c1CCC2 (stereo unspecified) -1.07%, Cc1ccc(C)c(NS(=O)(=O)c2cc(Br)cnc2N)c1 -0.401%, CSCCC(NS(=O)(=O)c1ccccc1F)C(=O)N1CC=C(c2ccccc2)CC1 (stereo unspecified) 0.0413%, CCCCCCCC[n+]1cccc(C(=O)N2c3c(nc(N)[nH]c3=O)NC(C)C2C)c1 (stereo unspecified) -4.49%, CC(OC(=O)Cc1ccc(F)cc1)C(=O)N1CCc2ccccc21 (stereo unspecified) -7.94%, O=C(O)/C(=C/c1cccnc1)NC(=O)c1ccccc1 1.62%, O=C(O)CN1C(=O)CC(Cc2ccccc2)C1=O (stereo unspecified) -1.35%, CC(Nc1ccccc1)c1cccnc1 (stereo unspecified) -1.25%, Cc1nc2nc(COc3ccccc3)[nH]n2c(=O)c1Cc1ccccc1 -2%, Cc1csc(OCC(=O)Nc2ccc(C)c(C)c2)n1 -0.147%, CCS(=O)(=O)c1ccc(C(=O)NC)c(Cl)c1Cl -2.96%, CCc1cccc(C)c1N(C(=O)Cn1c(CO)nc2ccccc21)C(C)COC (stereo unspecified) -0.226%, O=c1c2ccccc2ccc2ccc(P(=O)(O)O)cc12 1.94%, CCC(C)N(C(=O)Cn1nc(C)c([N+](=O)[O-])c1C)C1CCS(=O)(=O)C1 (stereo unspecified) -0.0593%, Cc1c(CCO)c(=O)[nH]n1C(=O)c1c(F)cccc1F 0.283%
